Source: PubChem BioAssay (NCATS)
“And” between values parts separate entries of the source, which are not always exact repeats. Equal entries are not always repeated. Records with an inconclusive call do not appear. The source made the active and inactive calls. The call rests on the fitted dose curve; in most records, active means well fitted cell-killing curve with a large enough effect; inconclusive means small, poorly fitted or top-dose-only effect, or effect the other way; inactive means no such curve, though single readings can be large or run the other way.

test: Viability qHTS for spleen associated tyrosine kinase inhibitor (SYKi) naive MV4-11 cells (AID 1963823); settings: MV4-11 AML viability, CellTiter-Glo luminescence, 72 h; series mostly up to 45 µM; viability (% of control): at the top concentration; further: nearly all actives have a fitted effect of over 40% in size
Method in brief: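 Cells: MV4-11, SYK inhibitor naive, 500 per well. Treatment: library compounds, 72 hr, 37 C, 5% CO2. Read-out: CellTiter-Glo luminescence after 10 min RT.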
Potency means the concentration at half of the fitted maximal effect.

| Compound | Potency | viability (% of control) |
| --- | --- | --- |
| CC12Cc3cn[nH]c3C=C1CCC1C2CCC2(C)C1CCC2(C)O (stereo not drawn) | 25900 nM (active) |  |
| CC1=C[C@H]2O[C@@H]3[C@H](O)[C@@H](O)[C@](C)([C@@]2(CO)C[C@@H]1O)[C@]31CO1 | 820 nM (active) |  |
| C=C(C)[C@H]1Cc2c(ccc3c2O[C@@H]2COc4cc(OC)c(OC)cc4[C@@H]2C3=O)O1 | 37.6 nM (active) |  |
| Cc1[nH]nc2ccc(-c3cncc(OC[C@@H](N)Cc4c[nH]c5ccccc45)c3)cc12 | 46.8 nM (active) |  |
| N[C@@H](Cc1ccc(N(CCCl)CCCl)cc1)C(=O)O | 10.6 µM (active) and 833 nM (active) |  |
| CO[C@H]1C[C@H](O[C@H]2CC[C@]3(C=O)[C@H]4CC[C@]5(C)[C@@H](C6=CC(=O)OC6)CC[C@]5(O)[C@@H]4CC[C@]3(O)C2)O[C@H](C)[C@H]1O | 63.2 nM (active) |  |
| COc1cc(O)c2c(c1)CCC[C@@H](O)[C@H](O)C(=O)/C=C\C[C@H](C)OC2=O | 1800 nM (active) |  |
| COC[C@]12CN(C)C3C4[C@H](OC)[C@H]1C3(C(OC)C[C@H]2O)[C@H]1C[C@@]2(O)[C@H](OC(=O)c3ccccc3)[C@@H]1[C@]4(O)[C@@H](O)[C@@H]2OC (stereo partly drawn) |  | 82.1% (inactive) |
| CC(C)(C)c1cc(C=C(C#N)C#N)cc(Br)c1O | 16600 nM (active) |  |
| O=P1(NCCCl)OCCCN1CCCl (stereo not drawn) | inactive |  |
| CC[C@H](C)[C@@H]([C@@H](CC(=O)N1CCC[C@H]1[C@H](OC)[C@@H](C)C(=O)N[C@@H](Cc1ccccc1)c1nccs1)OC)N(C)C(=O)[C@@H](NC(=O)C(C)(C)N)C(C)C |  | 4.04% (inactive) |
| CCOc1ccccc1-n1c(C(C)N2CCN(C(=O)COc3ccc(Cl)cc3)CC2)nc2ccccc2c1=O (stereo not drawn) | 920 nM (active) and 742 nM (active) |  |
| CN1C(=O)COc2c(C(=O)NC3CN4CCC3CC4)cc(Cl)cc21 (stereo not drawn) |  | 63.1% (inactive) |
| CN1C[C@@H]2CN(c3ccc(-c4ccccc4)nn3)C[C@@H]2C1 |  | 61.5% (inactive) |
| C[C@]12CC[C@H]3[C@@H]([C@H](O)CC4=CC(=O)CC[C@@]43C)[C@@H]1CC[C@@H]2O |  | 94.4% (inactive) |
| CC(NC(C)(C)C)C(=O)c1cccc(Cl)c1 (stereo not drawn) | inactive |  |
| CC[C@@H](C(N)=O)N1CCCC1=O |  | 99.2% (inactive) |

| Compound | Potency | viability (% of control) |
| --- | --- | --- |
| NCC1(CC(=O)O)CCCCC1 | inactive |  |
| Fc1cc(F)c2c(c1)C1C=CCC1C(c1cccnc1)N2 (stereo not drawn) | 3660 nM (active) |  |
| C=CC(C)(C)c1[nH]c2c(CC=C(C)C)cc(CC=C(C)C)cc2c1C[C@@H]1NC(=O)[C@H](C)NC1=O |  | 81.8% (inactive) |
| CN1CCCC1CCOC(c1cc2nccc(C(=O)O)c2[nH]1)c1ccccc1Cl (stereo not drawn) |  | 119% (inactive) |
| CC(C)(O)/C=C/C(=O)[C@](C)(O)[C@H]1[C@H](O)C[C@@]2(C)[C@@H]3CC=C4[C@@H](C[C@H](O)C(=O)C4(C)C)[C@]3(C)C(=O)C[C@]12C | 317 nM (active) |  |
| COc1cc2c(cc1OC)[C@@]13CCN4CC5=CCO[C@H]6CC(=O)N2[C@H]1[C@H]6[C@H]5C[C@H]43 |  | 77.8% [at 17.3 µM] (inactive) |
| CCN1CC2(COC)C3[C@@H](OC)C4C1C3(C1C[C@]3(O)[C@H](OC(=O)c5ccccc5)C1[C@]4(OC(C)=O)[C@@H](O)[C@@H]3OC)[C@H](OC)C[C@H]2O (stereo partly drawn) |  | 88.3% (inactive) |
| CCNC(=O)C[C@@H]1N=C(c2ccc(Cl)cc2)c2cc(OC)ccc2-n2c(C)nnc21 | 411 nM (active) and 417 nM (active) |  |
| CCCCCCCCC(=O)NCc1ccc(O)c(OC)c1 |  | 13.3% (inactive) |
| Cc1ncc(OC[C@@]2(c3cccc(F)c3)C[C@H]2C(=O)Nc2ccc(F)cn2)c(C)n1 |  | 84.9% (inactive) |
| CN1CCN(c2ccc([N+](=O)[O-])c3no[n+]([O-])c23)CC1 | 8330 nM (active) |  |
| CC(C)c1cccc(C(C)C)c1O |  | 52.7% (inactive) |
| COC1CC(O[C@H]2CC[C@]3(C=O)C4CC[C@]5(C)[C@@H](C6=CC(=O)OC6)CC[C@]5(O)[C@@H]4CC[C@@H]3C2)OC(C)C1O[C@@H]1O[C@H](CO)[C@@H](O[C@@H]2O[C@H](CO)[C@@H](O)[C@H](O)[C@H]2O)[C@H](O)[C@H]1O (stereo partly drawn) | 174 nM (active) |  |
| COC(=O)[C@@H](N)CCCN=C(N)N[N+](=O)[O-] |  | 99.5% (inactive) |
| CCCN1CCO[C@H]2c3cc(O)ccc3OC[C@@H]21 |  | 70.2% (inactive) |
| CO[C@@H]1[C@H](O)[C@@H](O[C@@H]2C[C@H]3CC[C@@H]4C(CC[C@]5(C)[C@@H](C6=CC(=O)OC6)CC[C@]45O)[C@@]3(C)[C@H](O)C2)O[C@H](C)[C@@H]1O[C@@H]1O[C@H](CO)[C@@H](O)[C@H](O)[C@H]1O (stereo partly drawn) | 96.8 nM (active) |  |
